# Reference: PubChem BioAssay
# Calls of active or inactive are those of the source.
# What was measured:
# [1] = tested on: Plasmodium falciparum Sir2 (PF13_0152, Sir2A); assay: Plasmodium falciparum Sir2A binding compounds – biochemical, small-molecule microarray, 635 nm fluorescence, primary screen (AID 1098); details: fluorescence 635 nm, higher = more signal;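 further: score merges spot fluorescence intensity with its signal-to-noise ratio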
# [2] = probe aDKK1 binding to arrayed compounds – biochemical, biotinylated probe, 635/667 nm fluorescence, primary screen (AID 1099); details: small-molecule microarray, higher = more signal;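 further: score merges 667nm spot fluorescence with signal to noise across triplicate slides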
# [3] = probe aCHRDL2 binding to arrayed compounds – biochemical, biotinylated probe, 635/667 nm fluorescence, primary screen (AID 1100); details: small-molecule microarray, higher = more signal
# [4] = change in splice reporter luminescence, either direction, cell-based, HEK293, spliceosome inhibition project, primary screen (AID 1101); details: HEK293 splicing luciferase reporter, 24 h, higher = more signal, called active from +8 up or from −8 down;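 further: HEK293 cells carrying a splicing-competent luciferase reporter gene; test concentration not given here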
# [5] = target: Fibroblast growth factor 10 (Homo sapiens) (UniProt O15520); assay: compounds binding fibroblast growth factor 10 – biochemical, small-molecule microarray, 635 nm fluorescence, primary screen (AID 1102); details: FGF10 binding, fluorescence 635 nm, higher = more signal
# Sequence of Fibroblast growth factor 10 (Homo sapiens) (O15520 whole entry, looked up): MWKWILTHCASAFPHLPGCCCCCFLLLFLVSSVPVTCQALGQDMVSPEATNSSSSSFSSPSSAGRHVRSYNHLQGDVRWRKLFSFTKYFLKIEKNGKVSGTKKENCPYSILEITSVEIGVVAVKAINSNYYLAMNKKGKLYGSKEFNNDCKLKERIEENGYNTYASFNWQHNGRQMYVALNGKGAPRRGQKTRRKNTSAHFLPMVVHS
# [6] = tested on: glycogen synthase kinase-3 (GSK3A per assay name; protocol says GSK3B); assay: compounds binding glycogen synthase kinase-3 – biochemical, small-molecule microarray, 635 nm fluorescence, GSK3A, primary screen (AID 1103); details: fluorescence 635 nm, higher = more signal; further: the record names both GSK3A and GSK3B
# [7] = target: Epidermal growth factor receptor (Homo sapiens) (UniProt P00533); assay: compounds binding epidermal growth factor receptor – biochemical, small-molecule microarray, 635 nm fluorescence, primary screen (AID 1104); details: EGFR binding, higher = more signal;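 further: score merges 667 nm emission intensity with spot signal to noise over triplicate slides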
# Sequence of Epidermal growth factor receptor (Homo sapiens) (P00533 whole entry, looked up): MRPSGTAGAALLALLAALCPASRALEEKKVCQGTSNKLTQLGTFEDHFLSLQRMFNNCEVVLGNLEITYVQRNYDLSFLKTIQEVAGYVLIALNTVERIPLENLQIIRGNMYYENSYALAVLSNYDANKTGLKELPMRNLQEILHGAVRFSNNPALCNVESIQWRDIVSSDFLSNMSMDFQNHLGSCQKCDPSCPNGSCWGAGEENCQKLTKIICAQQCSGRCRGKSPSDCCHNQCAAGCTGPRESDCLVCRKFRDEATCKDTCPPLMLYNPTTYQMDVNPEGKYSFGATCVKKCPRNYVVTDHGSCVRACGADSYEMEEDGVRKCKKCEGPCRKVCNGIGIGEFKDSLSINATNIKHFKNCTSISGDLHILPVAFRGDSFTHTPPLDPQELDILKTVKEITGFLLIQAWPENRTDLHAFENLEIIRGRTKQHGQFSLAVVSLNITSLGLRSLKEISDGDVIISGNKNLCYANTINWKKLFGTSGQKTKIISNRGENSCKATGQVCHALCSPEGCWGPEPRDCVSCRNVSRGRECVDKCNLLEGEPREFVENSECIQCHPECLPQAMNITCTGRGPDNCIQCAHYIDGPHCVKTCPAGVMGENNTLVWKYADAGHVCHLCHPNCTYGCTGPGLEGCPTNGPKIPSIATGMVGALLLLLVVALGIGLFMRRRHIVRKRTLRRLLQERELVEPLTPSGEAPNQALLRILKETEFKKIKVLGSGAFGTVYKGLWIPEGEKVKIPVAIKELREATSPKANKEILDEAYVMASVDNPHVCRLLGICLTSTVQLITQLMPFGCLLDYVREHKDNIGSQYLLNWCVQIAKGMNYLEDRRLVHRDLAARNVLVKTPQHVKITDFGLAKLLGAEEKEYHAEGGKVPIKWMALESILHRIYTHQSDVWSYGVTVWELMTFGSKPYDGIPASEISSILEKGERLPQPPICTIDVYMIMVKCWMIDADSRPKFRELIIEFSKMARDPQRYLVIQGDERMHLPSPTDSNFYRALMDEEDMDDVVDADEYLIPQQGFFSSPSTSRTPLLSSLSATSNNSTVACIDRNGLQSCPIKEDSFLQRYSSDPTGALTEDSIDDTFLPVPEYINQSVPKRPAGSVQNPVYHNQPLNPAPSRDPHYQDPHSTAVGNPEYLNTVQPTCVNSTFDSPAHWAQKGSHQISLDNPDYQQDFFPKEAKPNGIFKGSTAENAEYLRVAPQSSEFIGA
# [8] = target: Follistatin-related protein 3 (Homo sapiens) (UniProt O95633); assay: compounds binding follistatin-related protein 3 – biochemical, small-molecule microarray, 635 nm fluorescence, primary screen (AID 1105); details: FSTL3 binding, higher = more signal;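 further: score merges emission near 667 nm and signal to noise per printed spot across three slides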
# Sequence of Follistatin-related protein 3 (Homo sapiens) (O95633 whole entry, looked up): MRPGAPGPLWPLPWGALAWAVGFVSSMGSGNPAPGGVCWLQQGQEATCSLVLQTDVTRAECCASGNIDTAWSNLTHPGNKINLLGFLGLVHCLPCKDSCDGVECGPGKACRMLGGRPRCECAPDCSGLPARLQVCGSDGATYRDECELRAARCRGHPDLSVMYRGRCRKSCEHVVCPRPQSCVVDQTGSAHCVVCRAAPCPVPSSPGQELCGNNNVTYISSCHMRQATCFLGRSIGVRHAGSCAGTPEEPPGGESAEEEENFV
# [9] = target: Dickkopf-related protein 1 (Homo sapiens) (UniProt O94907); assay: small molecules binding DKK1 protein – biochemical, small-molecule microarray, 635 nm fluorescence scan, primary screen (AID 1106); details: higher = more signal;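 further: score merges emission near 667 nm with signal to noise over three replicate slides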
# Sequence of Dickkopf-related protein 1 (Homo sapiens) (O94907 whole entry, looked up): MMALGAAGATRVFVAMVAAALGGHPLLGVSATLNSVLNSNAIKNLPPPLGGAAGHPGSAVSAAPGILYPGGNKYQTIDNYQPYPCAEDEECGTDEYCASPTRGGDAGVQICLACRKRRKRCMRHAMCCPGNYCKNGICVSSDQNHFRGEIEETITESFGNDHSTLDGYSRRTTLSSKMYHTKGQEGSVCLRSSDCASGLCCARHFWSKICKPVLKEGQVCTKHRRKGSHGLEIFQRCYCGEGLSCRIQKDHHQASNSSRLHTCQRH
# [10] = tested on: Inhibin beta A chain (activin A); assay: small molecules binding activin A – biochemical, small-molecule microarray, 635 nm fluorescence scan, primary screen (AID 1107); details: INHBA, higher = more signal;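 further: mouse activin A protein probed at 4.33 µg/mL on printed slides; score merges bound-protein fluorescence near 667 nm with spot signal-to-noise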
# [11] = tested on: Human papillomavirus type 1a protein E7 (residues 44-93); assay: small molecules binding HPV E7 44-93 – biochemical, small-molecule microarray, residues 44-93, 635 nm fluorescence, primary screen (AID 1108); details: fluorescence 635 nm, higher = more signal;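 further: E7 fragment applied at 1 µg/mL in TBST for 1 h at 4 C; score combines spot fluorescence with its signal to noise ratio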
# [12] = hepatitis C replication reporter changes, two-sided – Huh7 cells, luciferase reporter, HCV replication inhibitor project, primary screen (AID 1109); details: Huh7 HCV replicon luciferase reporter, 48 h; higher = more signal;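 further: huh7 hepatoma cells harbouring a luciferase neomycin HCV replicon reporter; luciferase luminescence as measure of HCV replicon replication; test concentration not given here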
# [13] = target: Left-right determination factor 2 (Homo sapiens) (UniProt O00292); assay: small molecules binding LEFTY2 protein – biochemical, small-molecule microarray, 635 nm fluorescence scan, primary screen (AID 1110); details: higher = more signal
# Sequence of Left-right determination factor 2 (Homo sapiens) (O00292 whole entry, looked up): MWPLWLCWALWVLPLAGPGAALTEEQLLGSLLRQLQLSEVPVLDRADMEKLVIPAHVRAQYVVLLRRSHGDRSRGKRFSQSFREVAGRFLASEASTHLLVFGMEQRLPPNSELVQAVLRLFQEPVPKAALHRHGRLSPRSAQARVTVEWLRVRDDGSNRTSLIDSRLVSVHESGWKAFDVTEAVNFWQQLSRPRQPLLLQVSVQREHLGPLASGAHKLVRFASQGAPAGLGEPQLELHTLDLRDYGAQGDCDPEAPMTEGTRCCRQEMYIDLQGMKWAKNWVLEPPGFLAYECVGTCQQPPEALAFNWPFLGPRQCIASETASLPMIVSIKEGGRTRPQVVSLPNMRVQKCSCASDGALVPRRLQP
# [14] = target: Calmodulin-1 (Homo sapiens) (UniProt P0DP23); assay: small molecules binding calmodulin-1 with EGTA – biochemical, small-molecule microarray, Cy5-labelled CALM1, profiling panel (AID 1111); details: Cy5-CALM1 binding fluorescence, higher = more signal;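 further: labelled calmodulin applied in Tris saline Tween buffer holding calcium plus EGTA and DTT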
# [15] = target: Calmodulin-1 (Homo sapiens) (UniProt P0DP23); assay: small molecules binding Ca-loaded calmodulin-1 – biochemical, small-molecule microarray, Cy5-labelled CALM1, plus calcium, artefact control for SMM control-protein annotation, profiling panel (AID 1112); details: Cy5-CALM1 binding fluorescence, higher = more signal;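 further: score merges spot fluorescence with signal to noise from triplicate slides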
# [16] = probe aWnt5a binding to arrayed compounds – biochemical, biotinylated probe, 635/667 nm fluorescence, primary screen (AID 1113); details: small-molecule microarray, higher = more signal;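 further: score merges 667 nm fluorescence intensity with signal-to-noise per printed feature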
# [17] = probe aShh binding to arrayed compounds – biochemical, biotinylated probe, 635/667 nm fluorescence, primary screen (AID 1114); details: small-molecule microarray, higher = more signal;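 further: probe is biotin-labelled aShh protein from a stem cell growth factor screen; measures binding of labelled protein to compounds printed on the slide; score merges feature fluorescence at 667 nm with signal-to-noise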
# [18] = probe aNog binding to arrayed compounds – biochemical, biotinylated probe, 635/667 nm fluorescence, primary screen (AID 1115); details: small-molecule microarray, higher = more signal;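 further: probe is biotinylated aNog protein used at 0.15 µg/mL for 1 h at 4 C; z-score combines 667 nm fluorescence of each spot with its signal to noise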
# [19] = target: Torsin-1A-interacting protein 1 (Homo sapiens) (UniProt Q5JTV8); assay: compound microarray binding of lysate hLAP1 – cell lysate, small-molecule microarray, COS7 lysate, 635/667 nm fluorescence, primary screen (AID 1116); details: 635 nm fluorescence, higher = more signal
# Sequence of Torsin-1A-interacting protein 1 (Homo sapiens) (Q5JTV8 whole entry, looked up): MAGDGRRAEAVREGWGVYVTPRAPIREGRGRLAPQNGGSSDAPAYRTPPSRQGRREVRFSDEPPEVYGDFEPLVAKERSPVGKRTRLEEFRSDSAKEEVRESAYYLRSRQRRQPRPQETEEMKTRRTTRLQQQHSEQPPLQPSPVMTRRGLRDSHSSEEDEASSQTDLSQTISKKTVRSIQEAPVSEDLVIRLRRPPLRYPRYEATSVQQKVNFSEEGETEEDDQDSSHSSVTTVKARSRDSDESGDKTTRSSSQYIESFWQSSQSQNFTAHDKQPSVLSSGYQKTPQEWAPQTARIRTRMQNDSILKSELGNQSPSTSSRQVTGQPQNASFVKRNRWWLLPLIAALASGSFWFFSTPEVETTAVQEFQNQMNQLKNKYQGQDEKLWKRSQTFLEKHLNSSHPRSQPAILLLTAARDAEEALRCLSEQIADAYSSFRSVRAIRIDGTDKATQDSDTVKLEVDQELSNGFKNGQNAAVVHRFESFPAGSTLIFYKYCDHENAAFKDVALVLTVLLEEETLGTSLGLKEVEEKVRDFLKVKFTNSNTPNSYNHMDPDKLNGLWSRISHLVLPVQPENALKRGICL
# [20] = target: Alpha-bungarotoxin (Bungarus multicinctus) (UniProt P60615); assay: compounds binding labelled alpha-BTX control protein – biochemical, small-molecule microarray, Alexa647 label, 635/667 nm fluorescence, artefact control for SMM control protein annotation, profiling panel (AID 1117); details: alpha-BTX-A647 binding fluorescence, higher = more signal
# Sequence of Alpha-bungarotoxin (Bungarus multicinctus) (P60615 whole entry, looked up): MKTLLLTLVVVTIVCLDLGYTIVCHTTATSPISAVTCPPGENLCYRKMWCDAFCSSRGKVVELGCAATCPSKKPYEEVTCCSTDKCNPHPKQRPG
smiles,measurement,setting,value
CN(C)C(=O)[C@]1(Cc2ccccc2N=[N+]=[N-])N=C(c2ccc(OCCCO)cc2)O[C@@H]1c1ccccc1,composite z-score,[1],1.47
same,composite z-score,[2],0.467
same,composite z-score,[3],0.787
same,z-score,[4],-1.17 (inactive)
same,composite z-score,[5],0.818
same,composite z-score,[6],1.28
same,composite z-score,[7],0.0161
same,composite z-score,[8],0.373
same,composite z-score,[9],-0.121
same,composite z-score,[10],0.545
same,composite z-score,[11],1.08
same,z-score,[12],-1.85
same,composite z-score,[13],0.104
same,composite z-score,[14],0.516
same,composite z-score,[15],0.0377
same,composite z-score,[16],-0.329
same,composite z-score,[17],-0.116
same,composite z-score,[18],0.973
same,composite z-score,[19],0.897
same,composite z-score,[20],1.3
C=C(CCCC)C(=O)CC[C@H](OC(C)=O)c1cccc(OCCO)c1,composite z-score,[1],0.707
same,composite z-score,[2],-0.409
same,composite z-score,[3],-0.193
same,z-score,[4],1.01 (inactive)
same,composite z-score,[5],-0.633
same,composite z-score,[6],-0.654
same,composite z-score,[7],-0.961
same,composite z-score,[8],-0.794
same,composite z-score,[9],-0.759
same,composite z-score,[10],-0.162
same,composite z-score,[11],-0.252
same,z-score,[12],-1.78
same,composite z-score,[13],-0.433
same,composite z-score,[14],-0.687
same,composite z-score,[15],-0.918
same,composite z-score,[16],-0.156
same,composite z-score,[17],-0.0709
same,composite z-score,[18],-0.036
same,composite z-score,[19],1.31
same,composite z-score,[20],-0.653
CCOc1cc(C(O)C2C=CC3C(=O)N(c4ccccc4)C(=O)C3N2Nc2ccccc2)ccc1O (stereo not given),composite z-score,[1],0.716
same,composite z-score,[2],-0.0126
same,composite z-score,[3],0.834
same,z-score,[4],0.608 (inactive)
same,composite z-score,[5],0.671
same,composite z-score,[6],0.0622
same,composite z-score,[7],-0.114
same,composite z-score,[8],0.128
same,composite z-score,[9],-0.832
same,composite z-score,[10],0.829
same,composite z-score,[11],1.31
same,z-score,[12],-0.0374
same,composite z-score,[13],0.181
same,composite z-score,[14],0.0041
same,composite z-score,[15],-0.748
same,composite z-score,[16],-0.0312
same,composite z-score,[17],0.191
same,composite z-score,[18],0.387
same,composite z-score,[19],0.604
same,composite z-score,[20],0.147
CC1(C)[C@@H]2CC(C(O)C3C=CC4C(=O)N(c5ccccc5)C(=O)C4N3Nc3ccccc3)=C[C@H]1C2 (stereo not given in full),composite z-score,[1],0.576
same,composite z-score,[2],0.592
same,composite z-score,[3],0.663
same,z-score,[4],0.99 (inactive)
same,composite z-score,[5],0.104
same,composite z-score,[6],0.33
same,composite z-score,[7],-0.316
same,composite z-score,[8],0.114
same,composite z-score,[9],0.011
same,composite z-score,[10],1.2
same,composite z-score,[11],0.455
same,z-score,[12],-0.595
same,composite z-score,[13],-0.158
same,composite z-score,[14],0.718
same,composite z-score,[15],-0.374
same,composite z-score,[16],0.0044
same,composite z-score,[17],0.241
same,composite z-score,[18],-0.43
same,composite z-score,[19],0.873
same,composite z-score,[20],0.577
CN1C(=O)C2C=CC(C(O)c3ccc(-c4ccccc4)s3)N(N(c3ccccc3)c3ccccc3)C2C1=O (stereo not given),composite z-score,[1],0.61
same,composite z-score,[2],0.818
same,composite z-score,[3],0.798
same,z-score,[4],0.214 (inactive)
same,composite z-score,[5],0.186
same,composite z-score,[6],0.724
same,composite z-score,[7],-0.0198
same,composite z-score,[8],0.338
same,composite z-score,[9],0.0129
same,composite z-score,[10],1.18
same,composite z-score,[11],0.761
same,z-score,[12],0.339
same,composite z-score,[13],-0.18
same,composite z-score,[14],0.906
same,composite z-score,[15],0.405
same,composite z-score,[16],0.0324
same,composite z-score,[17],-0.0813
same,composite z-score,[18],1.44
same,composite z-score,[19],0.397
same,composite z-score,[20],1.37
Cc1ccc(S[C@]2(C(=O)NCC(F)(F)F)CC(=O)N(C(C)C)[C@@H]2c2ccc(CO)cc2I)cc1,composite z-score,[1],0.903
same,composite z-score,[2],0.372
same,composite z-score,[3],0.893
same,z-score,[4],-0.465 (inactive)
same,composite z-score,[5],0.203
same,composite z-score,[6],-0.547
same,composite z-score,[7],-0.619
same,composite z-score,[8],-1.02
same,composite z-score,[9],-0.78
same,composite z-score,[10],0.743
same,composite z-score,[11],-0.554
same,z-score,[12],-1.76
same,composite z-score,[13],-0.754
same,composite z-score,[14],-0.0874
same,composite z-score,[15],0.363
same,composite z-score,[16],-0.101
same,composite z-score,[17],-0.0192
same,composite z-score,[18],0.986
same,composite z-score,[19],-0.261
same,composite z-score,[20],-0.472
COc1ccc([Si](C)(C)[C@@H]2[C@@H](CC(=O)N3Cc4ccccc4C[C@H]3CO)O[C@]3(C(=O)N(C)c4c(Br)cc(C)cc43)[C@H]2C)cc1,composite z-score,[1],0.859
same,composite z-score,[2],-0.0347
same,composite z-score,[3],-0.311
same,z-score,[4],-2.12 (inactive)
same,composite z-score,[5],1.33
same,composite z-score,[6],0.954
same,composite z-score,[7],0.968
same,composite z-score,[8],1.08
same,composite z-score,[9],0.685
same,composite z-score,[10],1.13
same,composite z-score,[11],1.37
same,z-score,[12],-4.43
same,composite z-score,[13],0.637
same,composite z-score,[14],0.0208
same,composite z-score,[15],0.235
same,composite z-score,[16],0.0078
same,composite z-score,[17],-0.0793
same,composite z-score,[18],-0.454
same,composite z-score,[19],0.418
same,composite z-score,[20],1.01
CN(C)CCCCCCNC(=O)[C@@H]1C[C@@H]2C(=O)N[C@@H](CCCCN)C(=O)N2[C@@H]1c1cccc(OCCO)c1,composite z-score,[1],1.96
same,composite z-score,[2],2.69
same,composite z-score,[3],1.65
same,z-score,[4],-1.56 (inactive)
same,composite z-score,[5],1.59
same,composite z-score,[6],1.47
same,composite z-score,[7],1.11
same,composite z-score,[8],1.66
same,composite z-score,[9],2.13
same,composite z-score,[10],1.55
same,composite z-score,[11],1.49
same,z-score,[12],-0.0282
same,composite z-score,[13],1.34
same,composite z-score,[14],2.8
same,composite z-score,[15],1.34
same,composite z-score,[16],1.07
same,composite z-score,[17],1.7
same,composite z-score,[18],3.42
same,composite z-score,[19],4.77
same,composite z-score,[20],2
COCCOC(=O)N1C(=O)[C@@]2(c3ccccc31)[C@H](c1ccccc1OCCO)N1[C@H](c3ccccc3)[C@H](c3ccccc3)OC(=O)[C@H]1[C@@H]2C(=O)Nc1nc2ccccc2s1,composite z-score,[1],1.4
same,composite z-score,[2],0.262
same,composite z-score,[3],0.245
same,z-score,[4],-0.968 (inactive)
same,composite z-score,[5],1.1
same,composite z-score,[6],1.32
same,composite z-score,[7],0.661
same,composite z-score,[8],1.34
same,composite z-score,[9],0.476
same,composite z-score,[10],0.0911
same,composite z-score,[11],0.484
same,z-score,[12],-2.52
same,composite z-score,[13],0.531
same,composite z-score,[14],1.24
same,composite z-score,[15],0.375
same,composite z-score,[16],0.0095
same,composite z-score,[17],-0.188
same,composite z-score,[18],0.326
same,composite z-score,[19],0.988
same,composite z-score,[20],1.74
C=CCC(OC(C)=O)[C@@H]1[C@@H](N(Cc2ccc(-c3cccc(C(F)(F)F)c3)o2)C(=O)c2ccc(-c3ccccc3)cc2)c2cc(OCCCO)ccc2N1C(=O)c1ccc(-c2ccccc2)cc1 (stereo not given in full),composite z-score,[1],-0.285
same,composite z-score,[2],0.31
same,composite z-score,[3],0.543
same,z-score,[4],0.196 (inactive)
same,composite z-score,[5],0.269
same,composite z-score,[6],-0.754
same,composite z-score,[7],-0.327
same,composite z-score,[8],0.104
same,composite z-score,[9],-0.0545
same,composite z-score,[10],1.32
same,composite z-score,[11],-0.165
same,z-score,[12],-0.614
same,composite z-score,[13],-0.15
same,composite z-score,[14],-0.104
same,composite z-score,[15],1.35
same,composite z-score,[16],0.0214
same,composite z-score,[17],0.275
same,composite z-score,[18],0.26
same,composite z-score,[19],-0.228
same,composite z-score,[20],0.288
